Test results from PubChem BioAssay AID1626 (SRMLSC, 2009).
Hit rate of the full screen: of about 220,000 compounds, about 2,000 (0.91%) were called active. About 2% were inconclusive and are not listed. The list is a sample of the results. Entries with a potency or affinity are not part of this list. Unmarked numbers belong to inactive results. No stated cut-off is given here; in the data, inconclusive means inhibition above about 80% without an active follow-up result; inactive means below that; test concentration not stated here.

Assay: M. tuberculosis H37Rv growth inhibitors, H37Rv strain (AID 1626);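 further: bacteria incubated seven days before Alamar blue readout; 0% = bacteria only wells and 100% = bacteria with antibiotic wells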
Conditions: stronger effect = higher value, concentration not given here

Structure (SMILES) | inhibition
O=C(Nc1ccc(Cl)c([N+](=O)[O-])c1)ONC1=NCCCCC1 | 0.03%
CCCNC(=O)NC(=O)CN1C(=O)NC(C)(c2ccc(C)cc2)C1=O (stereo unspecified) | -1.35%
CC(C(N)=O)N1C(=O)C2C3C=CC(C3)C2C1=O (stereo unspecified) | -3.12%
Cc1ccc(-c2cc(C(=O)NCc3cccnc3)no2)cc1 | 3.89%
Cc1ccc(NC(=S)NCCc2c[nH]c3ccccc23)c(C)c1 | 4.17%
Cc1nn(C)cc1/C=C/C(=O)c1cccs1 | 2.82%
Cc1c(/C=C/C(=O)c2cccs2)cnn1C | -1.78%
CCN(CC)C(=S)SCC(=O)Nc1ncc2c(n1)CC(C)(C)CC2=O | 1.56%
CC1=C(C(=O)Nc2ccccc2)C(c2ccco2)C(C#N)=C(SCC(=O)Nc2cccc(C)c2C)N1 (stereo unspecified) | 4.09%
CC(=O)C1=C(C)NC(SCC(=O)c2ccc(Cl)cc2Cl)=C(C#N)C1c1ccco1 (stereo unspecified) | 12.4%
CC(=O)C1=C(C)NC(SCC(=O)c2ccc(Cl)cc2)=C(C#N)C1c1ccco1 (stereo unspecified) | 50%
CC(=O)C1=C(C)NC(SCC(N)=O)=C(C#N)C1c1ccco1 (stereo unspecified) | -4.99%
CC(=O)C1=C(C)NC(SCc2ccc(C#N)cc2)=C(C#N)C1c1ccco1 (stereo unspecified) | -1.27%
CC(=O)C1=C(C)NC(SCC(=O)c2cc(Cl)ccc2Cl)=C(C#N)C1c1ccco1 (stereo unspecified) | 15.3%
CC(=O)C1=C(C)NC(SCC(=O)c2ccccc2)=C(C#N)C1c1ccco1 (stereo unspecified) | 43.6%
CCOc1ccccc1NC(=O)CSC1=C(C#N)C(c2ccco2)C(C(=O)Nc2nc3ccccc3s2)=C(C)N1 (stereo unspecified) | 49.1%
CN1CCN(C(=O)c2cc3nc(-c4ccc(F)cc4)cc(C(F)(F)F)n3n2)CC1 | -1.56%
CC(C)OP(=O)(OC(C)C)C(O)c1ccc(Br)cc1 (stereo unspecified) | -5.46%
O=S(=O)(c1ccc(Cl)s1)N1CCC(Cc2ccccc2)CC1 | -5.95%
O=C(Nc1cccc([N+](=O)[O-])c1)c1ccc(N2CCCC2=O)cc1 | 3.44%
COc1cc(C(=O)NNC(=O)c2ccoc2C)cc(OC)c1OC | -3.54%

Structure (SMILES) | inhibition
COc1ccc(C)cc1NC(=O)COC(=O)C1CCN(C(=O)c2ccc(Cl)cc2)CC1 | 3.93%
Cc1ccc(NC(=O)Cn2c(O)c(N=NC(=O)c3ccncc3)c3ccccc32)cc1 | -1.42%
O=C(C1CCCCC1)N1CCN(C(=O)C2CCCCC2)CC1 | -1.95%
Cc1c(CCC(C)C)c(=O)n2c([nH]c3ccccc32)c1C#N | 5.47%
Cc1c(CCC(=O)O)c(=O)n2c([nH]c3ccccc32)c1C#N | -32.2%
CCc1c(C)c(C#N)c2[nH]c3ccccc3n2c1=S | -5.86%
CCc1cc(=S)n2c([nH]c3ccccc32)c1C#N | -2.47%
COc1c(O)ccc2cnn(-c3ccccc3C)c(=O)c12 | -8.74%
CC1CC(C)CN(CC(O)COCCOc2ccc(Br)cc2)C1 (stereo unspecified) | 0.51%
CCCCN1CC[C@H]2C=CC[C@@H](C(=O)Nc3ccccc3)[C@H]2C1=O | -7.03%
Cn1c(-c2ccccc2)cc(=O)c2ccccc21 | 1.71%
c1ccc(-c2cc3c(ccc4nonc43)nn2)cc1 | -7.6%
COc1ccc2c(c1)c(=O)cc(-c1ccccc1)n2C | -2.37%
[O-][n+]1onc2c3ccnnc3ccc21 | 58.6%
CCCCCC(=O)N/N=C(\C)c1ccc(N2CCCCC2)cc1 | -2.51%
CCOc1ccc2cc(C3CC(c4ccco4)=NN3S(C)(=O)=O)c(=O)[nH]c2c1 (stereo unspecified) | 0.83%
COc1ccccc1OCCSc1nc2ccccc2n1CCO | -6.33%
O=C1CC(NCc2ccc(F)cc2)C(=O)N1c1ccccc1 (stereo unspecified) | -1.25%
CCOC(=O)N1CCN(C(=O)C2CCN(S(=O)(=O)c3ccc(C)cc3)CC2)CC1 | -7.16%
COc1ccccc1-n1c(SCC(=O)N2CCOCC2)nc(O)c(Cc2ccccc2)c1=O | -3.87%
C[C@@H]1C=C[C@](Cc2ccccc2)(C(=O)NCC2CC2)N1C(=O)c1ccccc1 | -23%

Structure (SMILES) | inhibition
COc1cc2c(cc1NC(=O)c1ccc3c(c1)OCO3)oc1ccccc12 | -1.46%
COc1ccccc1CC(=O)Nc1cc2oc3ccccc3c2cc1OC | -9.4%
COc1ccccc1NC(=S)NCc1ccc2c(c1)OCO2 | 7.62%
COc1cc2c(cc1NC(=O)COc1ccccc1OC)oc1ccccc12 | 0.28%
O=C(CN(C(=O)Cn1nnc(-c2ccc(F)cc2)n1)C1CCCC1)NC1CCCC1 | 0.92%
O=[N+]([O-])c1ccc(N2CCN(C(=S)c3cccc([N+](=O)[O-])c3)CC2)cc1 | 1.74%
CCN(C1CCCCC1)S(=O)(=O)c1ccc(C(=O)O)cc1 | -11.6%
CCO[C@H]1OC(C(=O)N2CCOCC2)=C[C@@H](c2ccccc2)[C@@H]1CCCO | 0.78%
Cc1ccccc1OCCn1cc(C(=O)C(=O)N2CCOCC2)c2ccccc21 | 5.53%
O=C(CO/N=C/c1ccccc1Cl)N1CCCc2ccccc21 | 4.05%
COc1ccccc1N1CCN(C(=O)C(Sc2ccccc2)c2ccccc2)CC1 (stereo unspecified) | -2.82%
CCOC(=O)c1csc(NC(=O)COc2ccc(Cl)cc2Cl)n1 | -7.94%
Cc1onc(C(=O)NN)c1-c1csc(COc2ccc(Cl)cc2)n1 | -10.6%
CC(=O)c1csc(COc2ccc(Cl)cc2)n1 | -4.98%
CCOC(=O)c1csc(COc2ccccc2Cl)n1 | -4.66%
CCC(=O)NNC(=O)c1cc(COc2cc(Cl)cc(Cl)c2)on1 | 13.9%
CCOC(=O)c1sc(-c2ccc(C(F)(F)F)cc2)nc1O | -1.38%
CC(C)NC(=O)NNC(=O)c1cc(COc2cc(Cl)cc(Cl)c2)on1 | -6.1%
Cc1nc(-c2cc(-c3nc(-c4ccc(C(F)(F)F)cc4)no3)no2)cs1 | 7.08%
